HT1080-NT tox: kills 2HG-producing HT-1080-NT fibrosarcoma cells; Potency, µM (doses to about 46.1 µM), for inactives: at the highest dose activity, negative = less viability, most hits filed as cytotoxic; HT-1080-NT fibrosarcoma viability, CellTiter-Glo ATP luminescence, 48 h; AID 686970; 360,000 compounds, 1.6% hits;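 note: NT is the 2HG producing partner of a matched IDH1 knockdown line; potency is the fitted concentration of half-maximal effect; 0% = DMSO-treated cells and -100% = media-only wells without cells; nearly all actives have a fitted effect of over 55% in size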
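Toxicity toward the 2HG-producing NT line was scored as %Activity, normalised to DMSO and no-cell wells, from CellTiter-Glo luminescence after 48 hours' treatment.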
IL-1B inflam inh: blocks inflammasome-driven IL-1 beta release; THP-1 LPS/ATP IL-1B secretion, AlphaLISA, 16 h; active compounds read low; activity change, % at 57.5 µM; 360,000 compounds, 4.7% hits; AID 743279; in the data active = activity change below about -50%; inconclusive = mostly about -30% to -49%
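Secreted IL-1B measured by AlphaLISA bead assay after 16 h compound exposure of THP-1 cells; compounds (final up to 57.5 uM) added 1 h before LPS (250 ng/mL) and ATP (1.25 mM) stimulation; lower signal means less secretion.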
TDP1 cell CPT: DT40-hTDP1 cell growth loss with CPT. chicken DT40 Tdp1-/-;hTDP1 cells + 20 nM CPT, ATP luminescence, 48 h. Potency, µM (series often up to 46.2 µM), for inactives: at the top dose activity change, negative = growth inhibition, actives largely listed as inhibitors. 420,000 compounds, 12% hits; note: potency is the fitted concentration of half-maximal effect; nearly all actives have a fitted effect of over 55% in size
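Cell growth measured by CellTiter-Glo luminescence after a minimum 48 h, 37 C compound exposure with 20 nM CPT in Tdp1-knockout DT40 cells stably expressing hTDP1, seeded 400/well; qHTS titration format.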
HT1080 IDH1KD tx: kills HT-1080 cells with IDH1 knockdown | 360,000 compounds, 2% hits | HT-1080 IDH1 knockdown viability, ATP luminescence, 48 h | AID 686971 | Potency, µM (highest dose often 46.1 µM), without a hit: at the top dose activity, negative = toxicity, usual class: cytotoxic;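 note: potency is the fitted concentration of half-maximal effect; 0% = DMSO wells and -100% = cell-free medium wells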
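% activity derives from luminescence (CellTiter-Glo), normalised to DMSO and no-cell wells. HT-1080-IDH1KD cells, 750/well, had 48 h compound exposure at 37 °C.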
DT40 TDP1 no CPT: qHTS for Inhibitors of human tyrosyl-DNA phosphodiesterase 1 (TDP1): qHTS in cells in absence of CPT | DT40 Tdp1-/- hTDP1 cells, no CPT, ATP luminescence, 48 h | Potency, µM (titrated, usually from 46.2 µM), for inactives: at the highest dose activity change, negative = growth inhibition, most hits filed as inhibitors | 420,000 compounds, 15% hits; note: potency is the fitted concentration of half-maximal effect; nearly all actives have a fitted effect of over 55% in size
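A cellular qHTS used chicken DT40 cells lacking endogenous Tdp1 but carrying stably transfected human TDP1. Compounds were applied without camptothecin, and cell growth kinetics were judged by ATP-dependent luminescence after ≥48 hr.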
Starred values were filed as active, the others as inactive; i = inactive; ? = inconclusive; / = not tested or not shown; [ ] = remark or other dose. Sampled rows, rich in hits. Any-hit rate of the full collection: about 19%. Unless noted, calls come from the whole dose curve; as a rule, active = well fitted curve in the direction sought with a large enough effect; inconclusive = small, poorly fitted or top-dose-only effect, or another doubt; inactive = no such curve, though single readings can be large; an effect the other way counts as inactive or inconclusive. Unless noted, % is set by controls: 0 for no effect and ±100 for the full control effect.

SMILES | HT1080-NT tox | IL-1B inflam inh | TDP1 cell CPT | HT1080 IDH1KD tx | DT40 TDP1 no CPT
CCOc1ccc(C(=O)NCC(c2cccs2)S(=O)(=O)c2ccccc2)cc1 (centres undefined) | / | / | 29µM* | / | ?
Cc1[nH]c2ccccc2c1C(=O)/C=C\c1ccccc1Cl | ? | -101* | 21µM* | ? | ?
COc1ccc(CCNC(=O)CN(c2ccccc2)S(=O)(=O)N(C)C)cc1OC | / | / | -12% | / | -9%
Cc1nc2ccccc2c(N)c1C(=O)/C=C/c1ccccc1 | ? | -100* | ? | 12µM* | ?
COc1ccc(OC)c(-c2ccc(O)c(CN3CCc4c([nH]c5ccccc45)C3)c2)c1 | / | / | -5%[9.04 µM] | / | ?
COc1ccccc1NC(=O)CSc1ccc(-c2ccc(-n3cccn3)cc2)nn1 | 0% | -15 | ? | 8% | 18µM*
CCCCCCCCCCCCCCCC[N+](C)(C)Cc1ccc(F)cc1 | 3% | -74* | 6.5µM* | -23% | 7.3µM*
CN1/C(=C/c2cccc[n+]2CCO)Sc2ccccc21 | -2% | -1 | ? | -4% | ?
O=C(N1CCN(c2ccccc2F)CC1)C12CC3CC(CC(C3)C1)C2 | 1% | 5 | ? | -2% | ?
CC(=O)Nc1c(C(=O)N2CCCCCC2)cnn1-c1ccccc1Cl | 3% | 3 | 2% | 5% | -4%
CN[C@H]1C[C@H]2c3[nH]c4ccc(-c5cccc(C)c5)cc4c3CCN2C[C@H]1[C@H](C)O | 16µM* | ? | 7.3µM* | ? | 12µM*
Fc1ccc(COc2ccc(Br)cc2CNCC2CCCO2)cc1 (centres undefined) | ? | -74* | ? | ? | ?
Oc1ccc(/C=N/N2CCN(C3c4ccccc4-c4ccccc43)CC2)cc1 | -10% | -64* | -11% | -8% | -19%
CC(=O)Nc1ccccc1OCc1cnc(Cl)s1 | -2% | 21 | 4% | 2% | 1%
S=c1[nH]nc(Cc2ccc(Cl)cc2)o1 | 24% | -3 | -16% | 19% | -11%
O=C(c1ccco1)N1CCN(CCCCOc2cccc3ccccc23)CC1 | -7% | 0 | 18µM* | -10% | ?
CCOc1ccc(/C=N/NC(=O)c2csc(C)c2C)c(OCC)c1 | 0% | 8 | 3% | 0% | -7%
O=C(/C=C/C=C/c1ccccc1)CC1(O)C(=O)N(CCc2ccccc2)c2ccccc21 (centres undefined) | -1% | -100* | 21µM* | -14% | 18µM*
C=C[C@]1(C)C=C2CC[C@H]3[C@@](C)(CCC[C@@]3(C)C(=O)O)[C@@H]2CC1 | -7% | 29 | -24% | -8% | -11%
Cc1nc2ccccc2n1S(=O)(=O)c1ccc(Br)cc1 | 0% | 0 | -13% | 5% | -27%
O=C(CN(C1CCCCC1)C1CCCCC1)N1CCc2ccccc2C1 | ? | -99* | ? | ? | 16µM*
COc1ccc(Cl)cc1NC(=S)NCc1cccs1 | 0% | 23 | 8% | -4% | -6%
O=C1/C(=C/c2cccnc2)SC(=S)N1N1CCOCC1 | 6% | 26 | ? | 2% | -27%
O=c1c2sc3nc(N4CCOCC4)c4c(c3c2nnn1Cc1ccccc1)CCCC4 | -2% | -5 | 8.2µM* | -1% | ?
COc1ccc(-c2ncccc2OC(=O)C23CC4CC(CC(C4)C2)C3)cc1OC | -11% | 5 | ? | -27% | ?
SMILES | HT1080-NT tox | IL-1B inflam inh | TDP1 cell CPT | HT1080 IDH1KD tx | DT40 TDP1 no CPT
CCc1ccc(C(=O)c2cn(CC(=O)Nc3ccc4c(c3)OCCO4)c3ccc(F)cc3c2=O)cc1 | / | / | -20% | / | -18%
Cc1ccc(C)c(NC(=O)Cn2c(=O)oc3cc(S(=O)(=O)NCc4ccccc4)ccc32)c1 | / | / | 13µM* | / | 8.2µM*
COc1ncnc2c1ncn2CCCNCc1ccccn1 | -1% | 33 | 2% | 15% | -11%
O=C(Nc1ccccn1)C1CCCN1S(=O)(=O)c1ccc(Cl)cc1 (centres undefined) | 2% | i | -17% | 0% | -20%
CC(=O)OCC(=O)[C@@]1(O)CC[C@H]2[C@@H]3CCC4=CC(=O)CC[C@]4(C)C3=CC[C@@]21C | / | / | 3% | / | -23%
CC(CCc1ccccc1)NC(=O)Cn1ncc2c3ccccc3n(Cc3ccccc3F)c2c1=O (centres undefined) | / | / | 8.2µM* | / | 8.2µM*
Cc1nn(Cc2ccccc2)c2c1C(c1ccncc1)C(C#N)=C(N)O2 (centres undefined) | 2% | 49 | 21µM* | 4% | 23µM*
COc1cc(C#Cc2c(-c3cncn3C)n(C)c3ccc(-c4cc(OC)c(OC)c(OC)c4)cc23)cc(OC)c1 | ? | -76* | 21µM* | ? | 16µM*
c1ccc(-c2nc3cnccn3c2Nc2ccc3c(c2)OCCO3)cc1 | -2% | 82 | ? | -10% | ?
COc1ccc(Cc2nnc(N/N=C/c3ccc(O)cc3)[nH]c2=O)cc1OC | ? | -130* | 1µM* | ? | 0.65µM*
O=C(Nc1ccc(OC(F)F)cc1)c1ccccn1 | 5% | 2 | 4% | 2% | 3%
CC(=O)c1cccc(NC(=O)CSc2nnc(C(C)N(C)C)n2Cc2ccccc2)c1 (centres undefined) | 6% | 8 | ? | 3% | 23µM*
Cc1cccc(NC(=S)N/N=C/c2cccn2Cc2ccc(F)cc2)c1 | -20% | 7 | ? | -14% | 16µM*
COc1ccc(-c2coc3c(C(=O)NCc4ccc(C(F)(F)F)cc4)cccc23)c(C)c1 | ? | -7 | ? | ? | -94%
COc1ccc(CN2CCc3c(c(=O)n4ncc(C(=O)N5CCN(c6ccccc6F)CC5)c4n3C)C2)cc1 | / | / | 18µM* | / | 8.2µM*
Cc1ccc2c(C(=O)CCl)c(C)[nH]c2c1 | ? | -98* | 3.7µM* | 21µM* | 2.6µM*
CCOC(=O)c1c(NC(=O)c2nn(CC)cc2Br)sc(C)c1C | 13% | -22 | 16µM* | 3% | ?
Cc1ccc(S(=O)(=O)N(Cc2nc(-c3cccc(C)c3)no2)C2CCCCC2)cc1 | / | / | ? | / | 10µM*
Cc1nc(C(F)(F)F)c(C(=O)N/N=C(\N)c2ccccn2)s1 | ? | 47 | 13µM* | 16µM* | 4.1µM*
Cc1ccc(N(C)S(=O)(=O)c2ccc(-c3cnc(C4CC4)o3)cc2)cc1 | ? | 56 | 0.029µM* | ? | 0.018µM*
COc1ccc(CC(=O)Nc2ccc(S(=O)(=O)N3CCCCC3)cc2)cc1OC | -13% | -4 | ? | -4% | ?
Cc1ccc(S(=O)(=O)N2CCN(Cc3nc4ccccc4n3C)CC2)cc1 | 2% | ? | -5% | 2% | -18%
O=C(c1cccc(C(F)(F)F)c1)N1CCN(C2CCCCC2)CC1 | 0% | 17 | -11% | -7% | -25%
O=C(CSc1ncc(-c2ccccc2)n1C1CCCC1)N1CCc2ccccc21 | -8% | -61* | 23µM* | ? | 21µM*
CC(=O)N1CCN(S(=O)(=O)c2cccc(C(=O)N(Cc3ccccc3)c3cccc(C)c3)c2)CC1 | -3% | -1 | ? | 0% | ?
COc1ccc(NC(=O)Cn2c(=O)cc(C)c3c(C)nn(C)c32)cc1 | / | / | ? | / | 3.3µM*

Source: PubChem BioAssay
